The record followed here is the supplement of paper PMC10849652.

Targets with a hit are over-represented here; the source holds about 7,900 in all. About 0.6% of all pairs of compound and target were hits. Unmarked numbers belong to inactive results.

UniProt Q9UBK9, sequence (Q9UBK9 whole entry, looked up): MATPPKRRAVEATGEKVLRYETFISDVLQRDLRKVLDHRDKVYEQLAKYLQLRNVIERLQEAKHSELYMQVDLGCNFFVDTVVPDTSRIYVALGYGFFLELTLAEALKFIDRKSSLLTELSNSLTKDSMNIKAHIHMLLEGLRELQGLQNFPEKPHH
UniProt Q5U3C3, sequence (Q5U3C3 whole entry, looked up): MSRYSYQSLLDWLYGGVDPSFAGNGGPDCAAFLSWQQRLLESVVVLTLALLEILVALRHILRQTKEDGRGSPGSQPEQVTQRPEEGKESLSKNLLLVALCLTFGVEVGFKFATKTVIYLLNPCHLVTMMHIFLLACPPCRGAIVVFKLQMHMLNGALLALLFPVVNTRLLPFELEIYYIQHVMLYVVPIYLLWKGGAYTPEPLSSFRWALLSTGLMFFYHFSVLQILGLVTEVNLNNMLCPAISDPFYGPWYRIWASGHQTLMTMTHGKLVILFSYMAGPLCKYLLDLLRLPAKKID
UniProt Q5TAX3, sequence (Q5TAX3 whole entry, looked up): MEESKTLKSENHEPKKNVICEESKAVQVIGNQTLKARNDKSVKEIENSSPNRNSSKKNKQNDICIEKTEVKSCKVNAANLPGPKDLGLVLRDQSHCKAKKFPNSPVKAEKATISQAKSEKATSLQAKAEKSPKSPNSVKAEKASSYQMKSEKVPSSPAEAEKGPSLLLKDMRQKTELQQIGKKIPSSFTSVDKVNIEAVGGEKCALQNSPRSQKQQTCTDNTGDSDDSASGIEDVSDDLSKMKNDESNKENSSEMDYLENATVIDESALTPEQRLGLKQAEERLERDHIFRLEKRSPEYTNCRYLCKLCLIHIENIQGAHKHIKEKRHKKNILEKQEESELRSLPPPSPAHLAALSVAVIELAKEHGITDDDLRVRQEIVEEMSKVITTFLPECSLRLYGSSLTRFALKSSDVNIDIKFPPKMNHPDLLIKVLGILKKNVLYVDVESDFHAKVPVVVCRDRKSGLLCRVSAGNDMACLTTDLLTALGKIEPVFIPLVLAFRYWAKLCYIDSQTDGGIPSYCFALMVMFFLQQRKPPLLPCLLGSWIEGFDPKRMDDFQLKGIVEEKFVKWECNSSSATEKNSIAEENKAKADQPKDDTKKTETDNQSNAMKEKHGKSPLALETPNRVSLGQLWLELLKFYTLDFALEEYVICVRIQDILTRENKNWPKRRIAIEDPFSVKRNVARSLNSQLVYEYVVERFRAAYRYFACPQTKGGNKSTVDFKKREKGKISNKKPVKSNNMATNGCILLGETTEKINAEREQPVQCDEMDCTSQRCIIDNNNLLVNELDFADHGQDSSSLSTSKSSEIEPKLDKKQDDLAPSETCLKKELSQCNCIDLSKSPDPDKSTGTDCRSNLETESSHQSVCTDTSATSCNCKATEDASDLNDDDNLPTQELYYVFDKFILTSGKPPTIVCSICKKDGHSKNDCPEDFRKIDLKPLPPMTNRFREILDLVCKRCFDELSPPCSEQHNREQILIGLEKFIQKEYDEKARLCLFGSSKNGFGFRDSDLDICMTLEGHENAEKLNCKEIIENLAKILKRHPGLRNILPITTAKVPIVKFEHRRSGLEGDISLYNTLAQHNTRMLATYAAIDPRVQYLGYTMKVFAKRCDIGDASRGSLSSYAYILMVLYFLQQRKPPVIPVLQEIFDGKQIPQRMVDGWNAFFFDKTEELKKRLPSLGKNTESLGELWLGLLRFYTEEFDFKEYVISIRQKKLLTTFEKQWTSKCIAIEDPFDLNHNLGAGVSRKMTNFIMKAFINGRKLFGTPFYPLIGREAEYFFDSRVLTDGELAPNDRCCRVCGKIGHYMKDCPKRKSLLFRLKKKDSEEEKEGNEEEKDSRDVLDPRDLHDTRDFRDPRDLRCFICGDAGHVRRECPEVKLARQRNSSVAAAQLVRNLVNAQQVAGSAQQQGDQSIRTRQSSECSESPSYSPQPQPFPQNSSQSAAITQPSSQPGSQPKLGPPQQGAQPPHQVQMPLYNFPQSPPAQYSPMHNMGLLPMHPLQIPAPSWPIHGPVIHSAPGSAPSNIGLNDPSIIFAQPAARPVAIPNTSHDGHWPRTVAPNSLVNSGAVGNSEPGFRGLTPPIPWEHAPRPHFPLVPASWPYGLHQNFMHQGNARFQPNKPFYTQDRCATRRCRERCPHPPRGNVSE
UniProt A6NHL2, sequence (A6NHL2 whole entry, looked up): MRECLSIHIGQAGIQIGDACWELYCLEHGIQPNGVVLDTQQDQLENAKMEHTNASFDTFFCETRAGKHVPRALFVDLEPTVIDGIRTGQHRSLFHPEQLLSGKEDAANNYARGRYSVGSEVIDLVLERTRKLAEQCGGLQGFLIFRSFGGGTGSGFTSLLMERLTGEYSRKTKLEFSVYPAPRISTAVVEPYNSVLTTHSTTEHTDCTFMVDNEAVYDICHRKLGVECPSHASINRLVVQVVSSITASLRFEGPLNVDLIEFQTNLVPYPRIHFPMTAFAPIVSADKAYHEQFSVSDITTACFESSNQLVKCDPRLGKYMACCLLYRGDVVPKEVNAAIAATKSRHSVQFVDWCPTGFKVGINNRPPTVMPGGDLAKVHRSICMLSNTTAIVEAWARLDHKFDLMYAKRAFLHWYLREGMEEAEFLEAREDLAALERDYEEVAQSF
UniProt Q502W6, sequence (Q502W6 whole entry, looked up): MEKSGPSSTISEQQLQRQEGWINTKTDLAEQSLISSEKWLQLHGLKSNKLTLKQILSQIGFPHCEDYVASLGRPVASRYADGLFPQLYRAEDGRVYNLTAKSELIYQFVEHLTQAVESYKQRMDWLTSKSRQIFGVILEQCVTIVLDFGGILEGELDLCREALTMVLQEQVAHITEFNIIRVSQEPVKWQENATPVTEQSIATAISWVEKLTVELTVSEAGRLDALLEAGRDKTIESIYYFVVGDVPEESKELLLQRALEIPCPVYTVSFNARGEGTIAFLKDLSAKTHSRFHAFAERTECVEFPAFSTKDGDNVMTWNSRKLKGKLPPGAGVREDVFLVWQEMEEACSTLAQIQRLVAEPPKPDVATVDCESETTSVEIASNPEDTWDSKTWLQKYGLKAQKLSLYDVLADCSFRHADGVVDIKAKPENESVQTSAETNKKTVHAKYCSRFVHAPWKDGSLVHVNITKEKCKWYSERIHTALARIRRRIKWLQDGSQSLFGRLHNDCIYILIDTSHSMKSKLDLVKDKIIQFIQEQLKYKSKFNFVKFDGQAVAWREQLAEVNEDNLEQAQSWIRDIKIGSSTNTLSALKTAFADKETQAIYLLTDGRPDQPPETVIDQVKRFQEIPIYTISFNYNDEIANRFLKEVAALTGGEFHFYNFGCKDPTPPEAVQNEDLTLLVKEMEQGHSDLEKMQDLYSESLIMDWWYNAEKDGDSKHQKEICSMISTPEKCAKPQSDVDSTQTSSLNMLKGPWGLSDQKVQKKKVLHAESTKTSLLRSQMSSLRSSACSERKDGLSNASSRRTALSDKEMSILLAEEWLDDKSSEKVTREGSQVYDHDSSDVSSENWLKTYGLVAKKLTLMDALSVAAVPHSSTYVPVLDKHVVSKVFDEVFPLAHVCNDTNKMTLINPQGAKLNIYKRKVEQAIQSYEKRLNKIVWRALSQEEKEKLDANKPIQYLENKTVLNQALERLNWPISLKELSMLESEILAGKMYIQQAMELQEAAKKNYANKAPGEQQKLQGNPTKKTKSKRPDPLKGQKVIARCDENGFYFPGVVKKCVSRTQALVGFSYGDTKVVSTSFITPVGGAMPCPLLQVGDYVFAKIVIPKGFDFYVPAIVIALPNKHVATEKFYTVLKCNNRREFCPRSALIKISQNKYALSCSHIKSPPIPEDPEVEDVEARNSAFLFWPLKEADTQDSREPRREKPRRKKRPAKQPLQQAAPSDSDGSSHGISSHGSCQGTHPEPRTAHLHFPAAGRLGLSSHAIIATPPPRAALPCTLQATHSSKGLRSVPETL
UniProt Q9NUM4, sequence (Q9NUM4 whole entry, looked up): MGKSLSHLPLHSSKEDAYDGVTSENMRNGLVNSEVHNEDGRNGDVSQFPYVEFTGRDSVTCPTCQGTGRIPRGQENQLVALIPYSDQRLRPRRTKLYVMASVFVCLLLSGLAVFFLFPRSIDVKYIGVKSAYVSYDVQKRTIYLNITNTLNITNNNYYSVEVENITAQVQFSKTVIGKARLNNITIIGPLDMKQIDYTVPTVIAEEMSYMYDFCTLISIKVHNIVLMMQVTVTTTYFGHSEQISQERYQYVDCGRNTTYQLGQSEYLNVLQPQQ
UniProt Q8NEZ2, sequence (Q8NEZ2 whole entry, looked up): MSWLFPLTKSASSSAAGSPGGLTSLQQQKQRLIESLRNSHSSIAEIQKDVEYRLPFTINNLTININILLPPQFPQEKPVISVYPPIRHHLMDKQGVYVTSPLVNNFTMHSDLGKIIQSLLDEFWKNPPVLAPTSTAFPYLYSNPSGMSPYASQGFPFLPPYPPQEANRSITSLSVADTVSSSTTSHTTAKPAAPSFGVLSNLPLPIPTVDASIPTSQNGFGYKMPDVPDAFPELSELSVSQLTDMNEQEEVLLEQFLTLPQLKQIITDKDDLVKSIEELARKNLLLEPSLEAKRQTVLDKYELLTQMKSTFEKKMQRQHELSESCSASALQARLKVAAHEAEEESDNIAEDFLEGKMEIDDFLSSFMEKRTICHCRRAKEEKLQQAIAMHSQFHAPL
UniProt Q9Y385, sequence (Q9Y385 whole entry, looked up): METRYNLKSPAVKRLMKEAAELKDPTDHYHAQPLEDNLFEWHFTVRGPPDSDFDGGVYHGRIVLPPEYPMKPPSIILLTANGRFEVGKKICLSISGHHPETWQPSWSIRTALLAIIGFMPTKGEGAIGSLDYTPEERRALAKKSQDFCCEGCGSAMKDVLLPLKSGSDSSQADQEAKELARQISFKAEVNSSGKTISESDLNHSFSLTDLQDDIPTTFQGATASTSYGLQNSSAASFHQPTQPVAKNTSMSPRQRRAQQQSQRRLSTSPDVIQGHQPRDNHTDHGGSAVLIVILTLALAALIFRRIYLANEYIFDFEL
UniProt Q9BQB6, sequence (Q9BQB6 whole entry, looked up): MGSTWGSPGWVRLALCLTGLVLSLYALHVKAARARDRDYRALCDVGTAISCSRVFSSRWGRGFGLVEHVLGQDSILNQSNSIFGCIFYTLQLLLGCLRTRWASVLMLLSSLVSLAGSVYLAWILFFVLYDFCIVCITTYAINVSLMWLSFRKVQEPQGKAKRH

Compound in this assay: Cc1cn(-c2cc(NC(=O)c3ccc(C)c(Nc4nccc(-c5cccnc5)n4)c3)cc(C(F)(F)F)c2)cn1 [nilotinib]
Nature of the assay: log2 fold change, soluble protein after heating vs DMSO (PISA); higher = thermal stabilisation; K562 cells, 10 uM, 30 min; active = over 0.2 and 3.5 SD of the protein, either way, in both replicates (recomputed). In short, it runs like this:
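K562 cells at 2×10^6 cells/mL were treated with 10 μM compound for 30 min. Aliquots were heated for 3 min across 48°C-58°C, pooled, and extracted in PBS with 0.5% NP-40 at 4°C; soluble protein was the supernatant after 21,000xg for 90 min. Soluble protein was quantified by TMTpro 16plex LC-MS/MS with channel sums equalised, and reported as log2 fold change in thermal stability against DMSO controls, with values from duplicates.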
Take UBIAD1 (UniProt Q9Y5Z9): the log2 fold change is 0.074.
With TMEM41A (UniProt Q96HV5) the figure was -0.008.
The result for TRIM23 (UniProt P36406) reads -0.091; that for TXNL4B (UniProt Q9NX01), 0.003.
With TSPAN13 (UniProt O95857) the figure was 0.056.
With UNC119B (UniProt A6NIH7), the log2 fold change is 0.16.
As for TUT4 (UniProt Q5TAX3), the log2 fold change was -0.153.
As for VKORC1 (UniProt Q9BQB6), the log2 fold change was -0.008.
With UBAP2L (UniProt F8W726) the figure was 0.151.
With WASH2P (UniProt Q6VEQ5) the figure was -0.069; with TMEM184C (UniProt Q9NVA4), -0.007.
Consider VWA3B isoform 6 (UniProt Q502W6), for which the log2 fold change is -0.128.
In the case of UBE2J1 (UniProt Q9Y385), the log2 fold change was -0.076.
Consider TMEM268 isoform 3 (UniProt Q5VZI3), for which the log2 fold change was 0.008.
With UFM1 isoform 2 (UniProt P61960) the figure was -0.009; with TMEM106B (UniProt Q9NUM4), -0.015.
The result for UBE2D1 (UniProt P51668) reads -0.002.
Consider VPS37A (UniProt Q8NEZ2), for which the log2 fold change was -0.134.
The result for XRCC6 (UniProt P12956) reads -0.067; that for UBXN10 (UniProt Q96LJ8), -0.085.
As to TXNIP (UniProt Q9H3M7), the log2 fold change was 0.018.
With WEE1 (UniProt P30291) the figure was 0.182; with TRABD (UniProt Q9H4I3), 0.185; with TMEM164 (UniProt Q5U3C3), 0.023.
As to TRIM44 (UniProt Q96DX7), the log2 fold change was -0.024.
For TUBAL3 (UniProt A6NHL2), the log2 fold change was -0.144.
With TMEM8A (UniProt Q9HCN3), the log2 fold change is -0.033.
Take TRIM4 (UniProt Q9C037): the log2 fold change is 0.111.
With UXT isoform 2 (UniProt Q9UBK9) the figure was 0.04; with TMEM9B (UniProt Q9NQ34), 0.005; with TMEM219 (UniProt Q86XT9), -0.243.
For the target VPS35L (UniProt Q7Z3J2), the log2 fold change is -0.201.
With VPS13B (UniProt Q7Z7G8) the figure was -0.005.
Turning to TMEM179B (UniProt Q7Z7N9), the log2 fold change is 0.046.
Regarding XIAP (UniProt P98170), the log2 fold change was 0.366.
With VPS51 (UniProt Q9UID3) the figure was -0.089.
